Source: PubChem BioAssay
Potency and affinity values are given separately. Inconclusive results are not listed. Active and inactive are the calls of the source. Unless noted, how the calls were made is not given here.

Assays:
[1] = cytotoxicity in PAX8-dependent RMG-1 cells, dose response, cell-based, cherry-pick (AID 687029;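 active means signal drop whose fitted half-maximal concentration is at most twice the top valid dose, in every test run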;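 further: cells exposed to compound for 96 hours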); details: RMG-1 viability, CellTiterGlo ATP luminescence, 96 h; series mostly up to 35 µM
[2] = non-specific cell cytotoxicity, dose response, cytotoxicity control for PAX8 inhibitor project, plate reader, dry powder samples (AID 743021); details: cell line, non-specific cytotoxicity counter-screen; series mostly up to 35 µM
[3] = cytotoxicity in IOSE-T80 ovarian epithelial cells, dose response, selectivity assay for PAX8 inhibitor project, cell-based, cherry-pick (AID 687032;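 active means fitted half-maximal concentration for viability loss no higher than twice the top valid dose, in every repeat run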;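 further: cells exposed to compound for 96 h before reading; 0% = neutral control wells and -100% = 2 µM mitoxantrone kill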); details: CellTiterGlo ATP luminescence, 96 h; series mostly up to 35 µM
[4] = inhibitors of CMV-promoter luciferase reporter, dose response, counter-screen for Pax8 inhibitor project, cell-based, HEK293, luminescence, dry powder (AID 743020;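 active means signal-lowering compounds whose fitted half-maximal concentration is at or below twice the top tested dose in every run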;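 further: HEK293 cells stably expressing the CMV luciferase reporter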); details: SteadyGlo luminescence, 24 h; series mostly up to 35 µM
[5] = IGROV1 ovarian cancer cell cytotoxicity, dose response, PAX8 inhibitor project, plate reader, dry powder samples (AID 743043); details: series mostly up to 35 µM;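 further: more negative means fewer viable cells or more cytotoxicity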
[6] = IOSE-T80 ovarian epithelial cell cytotoxicity, dose response, cytotoxicity control for PAX8 inhibitor project, plate reader, dry powder samples (AID 743045); details: IOSE-T80 ovarian epithelial cells; series mostly up to 35 µM;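 further: 0% = neutral control median and -100% = positive control median; more negative values mean more cell killing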
[7] = A2780 ovarian cancer cell cytotoxicity, dose response, cytotoxicity control, plate reader, dry powder samples (AID 743046); details: series mostly up to 35 µM;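 further: 0% = neutral control wells and -100% = cytotoxic reference compound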
[8] = cytotoxicity in OVCAR8 ovarian cancer cells, dose response, PAX8 project, cell-based, plate reader, dry powder samples (AID 743197); details: series mostly up to 35 µM
[9] = NIH:OVCAR-3 ovarian cancer cell cytotoxicity, dose response, PAX8 inhibitor project, plate reader, dry powder samples (AID 743044); details: NIH:OVCAR-3 ovarian cancer cell viability; max activity: at 35 µM, hits give low values unless noted; series mostly up to 50 µM
[10] = HepG2 cell cytotoxicity, dose response, cytotoxicity control, plate reader, cherry-pick, antagonist series (AID 743416); details: series mostly up to 26 µM;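 further: 0% = neutral control wells and -100% = positive control wells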

Measured: max activity

COC(=O)[C@H]1[C@@H](O)[C@@]2(O)c3c(OC)cc(OC)cc3O[C@@]2(c2ccc(OC)cc2)[C@@H]1c1ccc(F)cc1
inactive: [1] | [2]

COc1ccc(-c2cnc3c(NC=O)cc(-c4ccccc4OC)cn23)cc1OC
inactive: [1] | [2]

CN(C)c1ncnc2c1nnn2C1OC(CO)C(O)C1O (stereo not given)
inactive: [1] | [2]

COc1cccc2c1C(=O)c1c(O)c3c(c(O)c1C2=O)C[C@@](O)(C(C)=O)C[C@@H]3O[C@H]1C[C@H](N)[C@H](O)[C@H](C)O1
inactive: [1] | [2]

Cc1cc(C)c2nc(SCC(=O)N3CC(=O)Nc4ccccc43)c(C#N)cc2c1
inactive: [1] | [2]

O=C(Nc1ccc(N2CCN(C(=O)c3cccs3)CC2)cc1)c1ccc([N+](=O)[O-])o1
inactive: [1] | [2]

Cc1cc(-c2n[nH]c(=S)n2/N=C/C(Br)=C/c2ccccc2)n[nH]1
inactive: [1] | [2]

O=c1[nH]c(-c2ccccn2)nc2sc(-c3ccccc3)cc12
inactive: [1] | [2]

CN(/N=C/c1ccc(O)cc1O)c1nc(-c2ccccc2)cc(-c2ccccc2)n1
inactive: [1] | [2]

CCCCCC(CC(=O)NO)C(=O)NC(C(=O)N1CCCC1CO)C(C)C (stereo not given)
inactive: [1] | [2]

COc1ccc(-n2ncc(Cl)c(Cl)c2=O)cc1
inactive: [1] | [2]

O=C(COC(=O)/C(=C/c1cccs1)c1cccs1)NC(c1ccccc1)c1ccccc1
inactive: [1] | [2]

Cn1nnnc1Sc1ncnc2scc(-c3cc4ccccc4o3)c12
inactive: [1] | [2]

COc1cc(CNc2ncnc3c2ncn3[C@H]2CN(Cc3ccc(-c4ccccc4)cc3)C[C@@H](CO)O2)cc(OC)c1OC
inactive: [1] | [2]

Cn1nnnc1Sc1ncnc2scc(-c3ccsc3)c12
inactive: [1] | [2]

CC(=O)NC(c1ccc(C(C)C)cc1)c1ccc2cccnc2c1O (stereo not given)
inactive: [1] | [2]

O=C(C1CC1)N1C[C@@H]2N[C@H](C1)C2c1ccc(-c2ccccc2F)cc1 (stereo not given in full)
inactive: [1] | [2]

CC(=NNc1cc(C)c2ccccc2n1)c1ccccn1
inactive: [1] | [2]

Oc1ccc(Cc2ccccc2)c2cccnc12
inactive: [1] | [2]

O=C(c1ccc(Br)cc1)c1cc([N+](=O)[O-])ccc1N1CCCCC1
inactive: [1] | [2]

O=c1[nH]nnc2c1ncn2C1OC(CO)C(O)C1O (stereo not given)
inactive: [1] | [2]

CCCc1ccc(C(=O)O/N=C(\N)c2ccccn2)cc1
inactive: [1] | [2]

COc1cc(C2C(C#N)=C(N)Oc3cc4c(cc32)OCO4)cc(OC)c1OC (stereo not given)
inactive: [1] | [2]

O=[N+]([O-])c1ccc(N/N=C/c2sc(N3CCOCC3)nc2-c2ccccc2)c(S(=O)(=O)Nc2ccc(Cl)cc2)c1
inactive: [1] | [2]

C=CCN1C(=O)/C(=C/c2ccc(OC(C)=O)c(OCC)c2[N+](=O)[O-])SC1=S
inactive: [1] | [2]

CN1CCc2c(sc(NC(=O)c3ccc([N+](=O)[O-])o3)c2C(N)=O)C1
inactive: [1] | [2]

COc1ccc(C[C@H](N)C(=O)N[C@H]2[C@@H](O)[C@H](n3cnc4c(N(C)C)ncnc43)O[C@@H]2CO)cc1
inactive: [1] | [2]

O=C(Cn1ncc(Cl)c(Cl)c1=O)N1CCN(S(=O)(=O)c2ccc3ccccc3c2)CC1
inactive: [1] | [2]

O=S(=O)(NC1CCCCC1N1CCN(c2ccccc2F)CC1)c1ccccc1 (stereo not given)
inactive: [1] | [2]

C[C@@H]1CCCCO[C@H](CN(C)Cc2ccncc2)[C@H](C)CN([C@H](C)CO)C(=O)c2cc(NC(=O)Nc3ccc(C(F)(F)F)cc3)ccc2O1
not listed: [1] | [9] | [10]
inactive: all other assays above

COc1ccccc1NC(=O)N1CCCCN2[C@H](C1)[C@@H](c1ccc(-c3cccc(C#N)c3)cc1)[C@@H]2CO
inactive: [3] | [4] | [2] | [5] | [6] | [7]

COc1ccc(NC(=O)C(=O)NCC2CCCN2S(=O)(=O)c2ccc(C)cc2)cc1 (stereo not given)
inactive: [1] | [2]

O=C(C1CCC1)N1CCCCN2[C@H](CO)[C@H](c3ccc(-c4cccc(F)c4)cc3)[C@H]2C1
inactive: [3] | [4] | [2] | [5] | [9] 7.58% [at 0.26 µM, hits give low values] | [6] | [7] | [8]

COc1ccccc1C#Cc1ccc([C@H]2[C@H](C#N)N(C(=O)C3CCCC3)[C@H]2CO)cc1
inactive: [1] | [7] | [10]

O=C(CN1C(=O)c2ccccc2S1(=O)=O)c1ccc(Cl)cc1Cl
inactive: [1] | [2] | [5] | [9] | [6] | [7]

Cc1ccc(S(=O)(=O)Nc2ccc3c(c2)C(=O)N([C@H](C)CO)C[C@H](C)[C@@H](CN(C)S(=O)(=O)c2ccc(F)cc2)OCCCC[C@H](C)O3)cc1
inactive: [3] | [4] | [2]

C=C(C)c1cccc(C(C)(C)NC(=O)N2CCN(c3ccccc3OC)CC2)c1
inactive: [3] | [4] | [2]

C[C@@H]1CN([C@@H](C)CO)C(=O)c2cc(NC(=O)CCC(F)(F)F)ccc2O[C@@H](C)CCCCO[C@H]1CN(C)Cc1ccc(C(F)(F)F)cc1
inactive: [1] | [2] | [6] | [7]

COc1ccc(S(=O)(=O)Nc2ccc3c(c2)C(=O)N([C@H](C)CO)C[C@H](C)[C@H](CN(C)S(=O)(=O)c2ccc(F)cc2)OCCCC[C@H](C)O3)cc1
inactive: [1] | [2] | [5] | [9] -7.5% | [6] | [7] | [8]

C[C@@H]1CCCCO[C@H](CN(C)Cc2ccc(C(F)(F)F)cc2)[C@@H](C)CN([C@@H](C)CO)C(=O)c2cc(NC(=O)c3ccccc3)ccc2O1
inactive: [1] | [6] | [7]

C[C@@H]1CN([C@H](C)CO)C(=O)c2cc(NC(=O)Cc3ccccc3)ccc2O[C@@H](C)CCCCO[C@H]1CN(C)Cc1ccc(C(F)(F)F)cc1
inactive: [3] | [4] | [2] | [5] | [6] | [7]

O=C(CCS(=O)(=O)c1ccccc1)Nc1nc2ccc(F)cc2s1
inactive: [1] | [2] | [6] | [7]

COc1cc(/C=C/C(=O)N2CCC=CC2=O)cc(OC)c1OC
inactive: [3] | [4] | [2]

COc1ccc(NC(=O)Nc2ccc3c(c2)C(=O)N([C@@H](C)CO)C[C@@H](C)[C@@H](CN(C)Cc2ccc(C(F)(F)F)cc2)O3)cc1
inactive: [3] | [4] | [2] | [5] | [9] -14.9% [at 0.5 µM, hits give low values] | [6] | [7] | [8]

COc1ccc(C#Cc2ccc([C@H]3[C@@H](CO)N4CCCCN(C(=O)Nc5ccccc5)C[C@H]34)cc2)cc1
not listed: [1] | [9] | [10]
inactive: all other assays above

CN(C)CCCN(C(=O)CCOc1ccccc1)c1nc2c(F)cccc2s1
inactive: [1] | [2] | [6] | [7]

COc1cccc(-c2ccc3c(c2)[C@@H]2[C@@H](CCN2S(=O)(=O)c2ccccc2C)[C@H](CO)N3C)c1
inactive: [3] | [4] | [2] | [5] | [9] -25.8% [at 30 µM, hits give low values] | [6] | [7] | [8]

C[C@@H]1CCCCO[C@H](CN(C)C(=O)Cc2ccccc2)[C@@H](C)CN([C@@H](C)CO)C(=O)c2cc(NS(=O)(=O)c3ccc(Cl)cc3)ccc2O1
inactive: [1] | [2] | [5] | [6]

C[C@@H]1CCCCO[C@@H](CN(C)Cc2ccncc2)[C@H](C)CN([C@@H](C)CO)C(=O)c2cc(NC(=O)Nc3ccc(C(F)(F)F)cc3)ccc2O1
inactive: [3] | [4] | [2] | [5] | [6] | [7]

Cc1ccc(/C=N/NC(=O)COc2ccccc2-c2ccccc2)cc1
inactive: [1] | [2]

C[C@@H]1CCCCO[C@H](CN(C)C(=O)c2ccccc2)[C@H](C)CN([C@@H](C)CO)C(=O)c2cc(NC(=O)Nc3ccc(C(F)(F)F)cc3)ccc2O1
inactive: [3] | [4] | [2] | [5] | [6]

CCOc1ccc(C2=Nn3c(nnc3-c3ccccc3OC)SC2)cc1
inactive: [3] | [4]

C[C@H](CO)N1C[C@H](C)[C@@H](CN(C)S(=O)(=O)c2ccc(Cl)cc2)OCCCC[C@H](C)Oc2ccc(NS(=O)(=O)c3ccc(F)cc3)cc2C1=O
inactive: [3] | [4] | [2] | [5] | [6] | [8]
